In the supplement of paper PMC11732987, “Enantioselective OTUD7B fragment discovery through chemoproteomics screening and high-throughput optimisation” (Communications Chemistry, 2025):

Experiments:
Test in all cases: log2 ratio of Biotin-Ahx-Ub-VS probe labelling (fragment/DMSO); higher = less target engagement (more negative = stronger competition), active = hit call of the paper (q ≤ 0.05, log2 ratio ≤ -1)
Conditions in all cases: compound concentration: 200 uM; treatment time: 3 h
USP19 = target: T1, USP19 (UniProt O94966)
T1 sequence (whole entry): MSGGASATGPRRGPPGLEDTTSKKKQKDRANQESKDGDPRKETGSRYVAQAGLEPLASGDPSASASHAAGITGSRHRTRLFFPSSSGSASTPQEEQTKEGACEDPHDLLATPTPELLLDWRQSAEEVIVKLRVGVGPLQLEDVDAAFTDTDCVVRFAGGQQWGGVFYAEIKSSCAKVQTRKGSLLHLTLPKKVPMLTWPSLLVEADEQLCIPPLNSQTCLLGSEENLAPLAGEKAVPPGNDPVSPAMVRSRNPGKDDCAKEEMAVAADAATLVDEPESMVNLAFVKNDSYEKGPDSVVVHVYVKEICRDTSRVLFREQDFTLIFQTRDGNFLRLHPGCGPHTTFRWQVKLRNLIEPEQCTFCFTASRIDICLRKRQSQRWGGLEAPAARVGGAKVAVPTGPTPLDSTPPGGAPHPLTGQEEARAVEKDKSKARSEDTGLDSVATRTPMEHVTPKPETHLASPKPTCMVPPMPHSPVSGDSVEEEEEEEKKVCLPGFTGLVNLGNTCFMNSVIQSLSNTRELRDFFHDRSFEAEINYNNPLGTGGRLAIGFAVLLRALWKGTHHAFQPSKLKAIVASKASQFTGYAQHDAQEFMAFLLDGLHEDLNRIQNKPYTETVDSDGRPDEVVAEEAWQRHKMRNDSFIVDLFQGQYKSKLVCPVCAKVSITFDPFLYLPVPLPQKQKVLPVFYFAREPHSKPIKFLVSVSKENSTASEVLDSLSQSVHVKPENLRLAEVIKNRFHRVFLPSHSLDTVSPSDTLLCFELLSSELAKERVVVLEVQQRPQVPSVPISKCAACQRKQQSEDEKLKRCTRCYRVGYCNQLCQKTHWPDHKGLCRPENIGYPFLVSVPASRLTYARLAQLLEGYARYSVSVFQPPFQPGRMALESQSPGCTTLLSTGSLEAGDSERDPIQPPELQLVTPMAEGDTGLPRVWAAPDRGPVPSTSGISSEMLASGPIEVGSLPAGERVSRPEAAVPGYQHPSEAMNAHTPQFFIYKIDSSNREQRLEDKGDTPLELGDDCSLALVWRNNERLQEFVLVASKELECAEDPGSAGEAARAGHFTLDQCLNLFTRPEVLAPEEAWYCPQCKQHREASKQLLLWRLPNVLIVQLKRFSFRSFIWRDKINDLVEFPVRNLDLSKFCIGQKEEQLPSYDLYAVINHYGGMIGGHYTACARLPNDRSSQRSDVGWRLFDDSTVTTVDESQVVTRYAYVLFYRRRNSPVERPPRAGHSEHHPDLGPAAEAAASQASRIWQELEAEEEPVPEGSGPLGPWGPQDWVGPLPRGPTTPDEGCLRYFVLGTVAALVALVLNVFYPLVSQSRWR
Summary of the method: (§1)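 HEK293T lysate, 495 µg per sample in Tris/CHAPS/IGEPAL buffer with protease inhibitors, was treated in triplicate with fragment at 200 µM or vehicle for 3 h and then with Biotin-Ahx-Ub-VS at 0.5 µM final for 1 h. Labelled DUBs were NeutrAvidin-enriched, digested with LysC and trypsin, and run by diaPASEF LC-MS/MS. Spectronaut label-free quantities were global-median-normalised, and values are average log2 fragment/vehicle ratios by unpaired t-test on proteins with ≥2 unique peptides.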

USP22 = target: T2, USP22 (UniProt Q9UPT9)
T2 sequence (whole entry): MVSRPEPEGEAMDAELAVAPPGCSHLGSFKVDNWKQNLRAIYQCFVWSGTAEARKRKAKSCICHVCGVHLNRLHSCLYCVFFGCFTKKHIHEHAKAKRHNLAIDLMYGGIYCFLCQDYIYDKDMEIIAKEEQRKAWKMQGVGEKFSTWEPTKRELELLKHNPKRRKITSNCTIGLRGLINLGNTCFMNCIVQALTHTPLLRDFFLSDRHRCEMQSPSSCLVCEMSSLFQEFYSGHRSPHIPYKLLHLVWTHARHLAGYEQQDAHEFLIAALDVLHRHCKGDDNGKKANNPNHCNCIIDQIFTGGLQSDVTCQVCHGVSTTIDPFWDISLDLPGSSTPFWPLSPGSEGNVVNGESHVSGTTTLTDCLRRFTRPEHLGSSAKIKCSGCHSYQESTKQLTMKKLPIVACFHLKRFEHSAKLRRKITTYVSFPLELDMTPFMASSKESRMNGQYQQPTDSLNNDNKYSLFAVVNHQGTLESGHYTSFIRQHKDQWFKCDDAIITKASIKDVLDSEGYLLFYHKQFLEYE
Summary of the method: as §1

USP24 = USP24 (UniProt Q9UPU5)
USP24, sequence (Q9UPU5 whole entry): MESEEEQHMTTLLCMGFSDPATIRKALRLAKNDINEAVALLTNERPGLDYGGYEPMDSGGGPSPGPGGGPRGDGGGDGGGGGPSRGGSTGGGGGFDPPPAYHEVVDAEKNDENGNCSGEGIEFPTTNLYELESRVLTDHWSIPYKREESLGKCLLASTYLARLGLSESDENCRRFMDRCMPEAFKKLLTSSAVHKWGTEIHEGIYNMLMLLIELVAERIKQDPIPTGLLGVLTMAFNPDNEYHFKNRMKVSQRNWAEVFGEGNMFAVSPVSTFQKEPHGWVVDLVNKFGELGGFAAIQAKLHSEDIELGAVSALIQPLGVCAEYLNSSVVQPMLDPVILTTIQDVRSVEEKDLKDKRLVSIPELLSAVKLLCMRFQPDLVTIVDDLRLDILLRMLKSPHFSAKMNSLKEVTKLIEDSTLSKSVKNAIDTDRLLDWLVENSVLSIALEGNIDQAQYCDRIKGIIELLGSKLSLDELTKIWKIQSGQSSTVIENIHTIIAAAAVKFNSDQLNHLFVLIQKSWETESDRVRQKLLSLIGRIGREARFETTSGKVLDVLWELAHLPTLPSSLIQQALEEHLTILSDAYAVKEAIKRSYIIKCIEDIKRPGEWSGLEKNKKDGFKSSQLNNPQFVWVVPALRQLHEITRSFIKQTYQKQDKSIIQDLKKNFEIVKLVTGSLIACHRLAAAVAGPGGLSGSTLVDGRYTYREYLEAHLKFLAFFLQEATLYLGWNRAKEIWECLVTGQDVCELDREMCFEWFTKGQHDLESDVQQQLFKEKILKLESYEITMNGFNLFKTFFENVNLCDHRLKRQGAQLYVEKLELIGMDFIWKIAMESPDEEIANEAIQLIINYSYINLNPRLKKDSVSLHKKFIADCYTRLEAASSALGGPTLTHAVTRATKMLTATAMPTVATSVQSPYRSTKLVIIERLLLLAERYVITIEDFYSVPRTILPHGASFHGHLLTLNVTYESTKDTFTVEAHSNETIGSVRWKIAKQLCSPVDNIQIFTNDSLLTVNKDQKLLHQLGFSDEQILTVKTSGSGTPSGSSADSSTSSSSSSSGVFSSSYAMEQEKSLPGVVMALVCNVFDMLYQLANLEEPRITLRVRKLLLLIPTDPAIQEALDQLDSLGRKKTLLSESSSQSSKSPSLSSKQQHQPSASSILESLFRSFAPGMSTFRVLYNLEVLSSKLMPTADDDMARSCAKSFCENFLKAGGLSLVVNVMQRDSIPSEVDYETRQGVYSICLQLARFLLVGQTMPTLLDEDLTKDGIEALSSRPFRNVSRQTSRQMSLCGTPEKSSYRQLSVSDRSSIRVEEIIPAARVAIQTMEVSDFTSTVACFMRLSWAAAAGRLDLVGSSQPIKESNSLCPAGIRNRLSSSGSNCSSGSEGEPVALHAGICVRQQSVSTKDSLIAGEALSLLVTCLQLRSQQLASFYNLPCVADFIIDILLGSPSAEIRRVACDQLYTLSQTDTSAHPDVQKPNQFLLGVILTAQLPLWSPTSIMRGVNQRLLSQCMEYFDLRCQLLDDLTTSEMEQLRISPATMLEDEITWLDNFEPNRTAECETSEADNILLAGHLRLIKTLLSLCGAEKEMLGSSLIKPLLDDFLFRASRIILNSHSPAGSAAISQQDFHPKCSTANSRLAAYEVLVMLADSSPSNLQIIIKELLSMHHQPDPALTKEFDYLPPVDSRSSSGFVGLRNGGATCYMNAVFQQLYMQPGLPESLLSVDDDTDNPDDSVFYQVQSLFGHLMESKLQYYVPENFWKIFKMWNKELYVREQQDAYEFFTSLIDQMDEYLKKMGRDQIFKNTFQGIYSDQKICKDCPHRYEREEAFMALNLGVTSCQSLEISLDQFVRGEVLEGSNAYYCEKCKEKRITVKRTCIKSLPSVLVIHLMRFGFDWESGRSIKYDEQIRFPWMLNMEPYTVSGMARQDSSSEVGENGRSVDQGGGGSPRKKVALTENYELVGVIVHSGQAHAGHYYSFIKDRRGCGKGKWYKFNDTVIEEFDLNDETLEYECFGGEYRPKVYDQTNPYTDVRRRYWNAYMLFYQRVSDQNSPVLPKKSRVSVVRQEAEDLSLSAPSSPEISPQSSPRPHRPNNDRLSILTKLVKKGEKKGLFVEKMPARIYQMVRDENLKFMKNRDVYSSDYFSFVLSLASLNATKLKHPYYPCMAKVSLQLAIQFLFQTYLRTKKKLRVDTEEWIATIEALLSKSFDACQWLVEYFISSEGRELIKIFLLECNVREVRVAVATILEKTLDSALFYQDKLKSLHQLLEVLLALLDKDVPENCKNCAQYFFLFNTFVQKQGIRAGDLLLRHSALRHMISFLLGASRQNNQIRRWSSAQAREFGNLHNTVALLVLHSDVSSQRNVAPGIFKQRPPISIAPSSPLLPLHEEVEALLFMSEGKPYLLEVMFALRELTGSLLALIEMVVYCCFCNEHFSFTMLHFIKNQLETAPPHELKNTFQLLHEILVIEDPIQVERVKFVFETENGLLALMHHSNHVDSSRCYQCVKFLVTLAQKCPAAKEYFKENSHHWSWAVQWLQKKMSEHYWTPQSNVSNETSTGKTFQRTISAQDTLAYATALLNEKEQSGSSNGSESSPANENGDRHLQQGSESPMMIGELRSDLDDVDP
Summary of the method: as §1

USP25 = target: T3, USP25 (UniProt Q9UHP3)
T3 sequence (whole entry): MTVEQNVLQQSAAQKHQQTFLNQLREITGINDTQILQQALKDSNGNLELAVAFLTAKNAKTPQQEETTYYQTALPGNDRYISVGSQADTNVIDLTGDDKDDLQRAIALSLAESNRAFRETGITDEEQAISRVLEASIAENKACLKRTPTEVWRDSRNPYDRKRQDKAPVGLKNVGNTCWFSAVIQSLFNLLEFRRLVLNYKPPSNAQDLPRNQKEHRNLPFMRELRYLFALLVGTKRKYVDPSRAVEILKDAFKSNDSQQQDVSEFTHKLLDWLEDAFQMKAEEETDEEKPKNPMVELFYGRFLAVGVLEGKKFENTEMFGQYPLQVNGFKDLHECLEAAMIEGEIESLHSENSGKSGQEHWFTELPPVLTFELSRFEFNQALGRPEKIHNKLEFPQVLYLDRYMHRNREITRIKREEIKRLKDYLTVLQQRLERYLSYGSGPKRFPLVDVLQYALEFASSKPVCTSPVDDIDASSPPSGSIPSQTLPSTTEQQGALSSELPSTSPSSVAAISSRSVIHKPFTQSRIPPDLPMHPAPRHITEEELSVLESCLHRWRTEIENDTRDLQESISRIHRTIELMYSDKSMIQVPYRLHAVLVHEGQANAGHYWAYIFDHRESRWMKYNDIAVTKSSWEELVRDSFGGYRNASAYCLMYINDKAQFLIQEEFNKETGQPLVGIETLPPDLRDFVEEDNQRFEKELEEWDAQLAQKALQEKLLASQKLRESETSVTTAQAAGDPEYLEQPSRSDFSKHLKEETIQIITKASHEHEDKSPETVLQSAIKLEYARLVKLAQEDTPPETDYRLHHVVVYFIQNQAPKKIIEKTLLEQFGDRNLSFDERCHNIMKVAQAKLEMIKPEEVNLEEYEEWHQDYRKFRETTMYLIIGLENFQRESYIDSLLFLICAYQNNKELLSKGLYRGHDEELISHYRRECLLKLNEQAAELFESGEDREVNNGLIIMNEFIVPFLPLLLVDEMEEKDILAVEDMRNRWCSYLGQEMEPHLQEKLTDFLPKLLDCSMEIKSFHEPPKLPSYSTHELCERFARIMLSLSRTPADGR
Summary of the method: as §1

USP28 = target: T4, USP28 (UniProt Q96RU2)
T4 sequence (whole entry): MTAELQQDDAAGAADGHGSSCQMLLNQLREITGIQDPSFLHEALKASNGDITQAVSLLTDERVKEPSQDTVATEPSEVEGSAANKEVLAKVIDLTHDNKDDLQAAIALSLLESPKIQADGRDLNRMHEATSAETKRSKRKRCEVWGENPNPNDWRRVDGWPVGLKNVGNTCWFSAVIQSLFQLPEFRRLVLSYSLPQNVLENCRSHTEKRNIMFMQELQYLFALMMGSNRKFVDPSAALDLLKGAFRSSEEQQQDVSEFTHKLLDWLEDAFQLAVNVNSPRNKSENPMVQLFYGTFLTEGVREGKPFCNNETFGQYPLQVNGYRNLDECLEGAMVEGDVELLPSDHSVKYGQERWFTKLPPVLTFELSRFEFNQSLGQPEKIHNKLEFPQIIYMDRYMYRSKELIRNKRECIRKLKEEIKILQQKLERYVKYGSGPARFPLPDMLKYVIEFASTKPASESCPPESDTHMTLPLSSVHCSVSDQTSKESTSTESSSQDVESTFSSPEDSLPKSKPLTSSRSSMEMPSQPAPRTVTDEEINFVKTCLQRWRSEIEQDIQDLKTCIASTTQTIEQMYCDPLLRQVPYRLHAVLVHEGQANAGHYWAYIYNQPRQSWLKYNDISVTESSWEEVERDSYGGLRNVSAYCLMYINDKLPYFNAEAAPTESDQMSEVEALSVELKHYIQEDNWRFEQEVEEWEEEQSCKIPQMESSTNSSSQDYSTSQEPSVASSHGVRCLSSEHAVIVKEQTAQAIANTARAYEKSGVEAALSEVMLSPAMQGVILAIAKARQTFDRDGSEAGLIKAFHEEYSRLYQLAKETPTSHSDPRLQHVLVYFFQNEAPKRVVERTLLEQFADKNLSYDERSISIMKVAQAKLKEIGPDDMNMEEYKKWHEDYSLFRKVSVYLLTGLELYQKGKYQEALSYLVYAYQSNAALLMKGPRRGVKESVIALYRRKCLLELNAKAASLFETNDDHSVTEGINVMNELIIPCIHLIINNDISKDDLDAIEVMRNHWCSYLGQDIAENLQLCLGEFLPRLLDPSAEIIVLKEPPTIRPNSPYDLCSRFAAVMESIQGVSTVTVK
Summary of the method: as §1

Measured: log2 ratio of Biotin-Ahx-Ub-VS probe labelling

O=C(CCl)N1CCC(c2noc3cc(F)ccc23)CC1
inactive: USP19 -0.49 | USP22 -0.492 | USP24 -0.986 | USP25 -0.302 | USP28 -0.607
